Test results published in the supplement of paper PMC10849652.
About 8,800 targets were measured; listed, in parts, are those with a hit and a random draw of the rest. About 0.5% of all pairs of compound and target were hits.

Tests used:
Assay in all cases: log2 fold change, soluble protein after heating vs DMSO (PISA); higher = thermal stabilisation; K562 lysate, 10 uM; active = over 0.2 and 3.5 SD of the protein, either way, in both replicates (recomputed)
nilotinib = compound: Cc1cn(-c2cc(NC(=O)c3ccc(C)c(Nc4nccc(-c5cccnc5)n4)c3)cc(C(F)(F)F)c2)cn1 [nilotinib]
How it was run: (§1)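 K562 pellets were dounce-homogenised in PBS pH 7.4 containing 1 mM MgCl2, and the crude extract, at 1 mg/mL protein, was exposed to 10 μM compound for 30 min. Aliquots were heated for 3 min across 48°C-58°C, pooled, brought to 0.5% NP-40 at 4°C and spun at 21,000xg for 90 min, with the supernatant taken as soluble protein. TMTpro 16plex LC-MS/MS with equalised channel sums quantified that protein. Values are log-two fold changes in thermal stability relative to solvent controls, taken from duplicates.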

[1] = compound: Cc1nc(Nc2n[nH]c3c2CN(C(=O)N[C@H](CN(C)C)c2ccccc2)C3(C)C)c2sccc2n1
How it was run: as §1

dasatinib = compound: Cc1nc(Nc2ncc(C(=O)Nc3c(C)cccc3Cl)s2)cc(N2CCN(CCO)CC2)n1 [dasatinib]
How it was run: as §1

[2] = compound: Cc1ncc(-c2ccnc(Nc3ccc(S(C)(=O)=O)cc3)n2)n1C(C)C
How it was run: as §1

[3] = compound: Cn1cc(-c2ccc3c(c2)CCN3C(=O)Cc2cccc(C(F)(F)F)c2)c2c(N)ncnc21
How it was run: as §1

quisinostat = compound: Cn1cc(CNCC2CCN(c3ncc(C(=O)NO)cn3)CC2)c2ccccc21 [quisinostat]
How it was run: as §1

tipifarnib = compound: Cn1cncc1[C@@](N)(c1ccc(Cl)cc1)c1ccc2c(c1)c(-c1cccc(Cl)c1)cc(=O)n2C [tipifarnib]
How it was run: as §1

[4] = compound: NC(=O)Nc1cc(-c2cccc(F)c2)sc1C(=O)N[C@H]1CCCNC1
How it was run: as §1

[5] = compound: NC(=O)c1cnc(N[C@@H]2CCCC[C@@H]2N)nc1Nc1cccc(-n2nccn2)c1
How it was run: as §1

[6] = compound: NC1(c2ccc(-c3nc4ccn5c(=O)[nH]nc5c4cc3-c3ccccc3)cc2)CCC1
How it was run: as §1

[7] = compound: NCC(=O)Nc1ccc(-n2nc(C(F)(F)F)cc2-c2ccc3c(ccc4ccccc43)c2)cc1
How it was run: as §1

vorinostat = compound: O=C(CCCCCCC(=O)Nc1ccccc1)NO [vorinostat]
How it was run: as §1

silmitasertib = compound: O=C(O)c1ccc2c(c1)nc(Nc1cccc(Cl)c1)c1ccncc12 [silmitasertib]
How it was run: as §1

[8] = compound: O=C1NC(=O)C(c2cnc3ccccn23)=C1c1cn2c3c(cc(F)cc13)CN(C(=O)N1CCCCC1)CC2
How it was run: as §1

entospletinib = compound: c1cn2cc(-c3ccc4cn[nH]c4c3)nc(Nc3ccc(N4CCOCC4)cc3)c2n1 [entospletinib]
How it was run: as §1

Measured: log2 fold change

LRRC40 (UniProt Q9H9A6)
Chain of UniProt Q9H9A6 (Q9H9A6 whole entry, looked up): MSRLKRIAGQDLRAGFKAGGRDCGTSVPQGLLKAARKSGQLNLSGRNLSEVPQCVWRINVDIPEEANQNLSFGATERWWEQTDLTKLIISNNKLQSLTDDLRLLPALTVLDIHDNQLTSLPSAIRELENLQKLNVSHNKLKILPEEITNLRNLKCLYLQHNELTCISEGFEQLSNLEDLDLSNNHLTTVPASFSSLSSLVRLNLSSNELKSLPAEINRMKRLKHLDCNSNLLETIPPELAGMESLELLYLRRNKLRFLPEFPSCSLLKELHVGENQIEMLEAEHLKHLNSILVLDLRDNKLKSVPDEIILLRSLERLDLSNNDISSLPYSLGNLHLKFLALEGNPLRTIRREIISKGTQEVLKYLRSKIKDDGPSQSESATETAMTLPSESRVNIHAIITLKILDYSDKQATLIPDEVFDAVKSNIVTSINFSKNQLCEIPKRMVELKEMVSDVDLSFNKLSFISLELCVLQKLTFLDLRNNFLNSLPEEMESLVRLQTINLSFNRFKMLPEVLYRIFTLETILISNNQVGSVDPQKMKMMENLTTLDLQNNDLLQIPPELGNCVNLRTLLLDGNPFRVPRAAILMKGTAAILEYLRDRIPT
inactive: nilotinib -0.008 | [1] -0.01 | dasatinib -0.012 | [2] -0.035 | [3] 0.017 | quisinostat 0.032 | tipifarnib -0.032 | [4] 0.004 | [5] 0.004 | [6] 0.029 | [7] -0.005 | silmitasertib 0.027 | [8] -0.043 | entospletinib 0.02
active: vorinostat -0.315

MAP4 (UniProt E7EVA0)
active: quisinostat -0.271
inactive: nilotinib 0.073 | [1] 0.021 | dasatinib -0.009 | [2] 0.046 | [3] 0.057 | tipifarnib -0.031 | [4] 0.024 | [5] 0.016 | [6] -0.1 | [7] -0.044 | vorinostat 0.025 | silmitasertib 0.028 | [8] 0.079 | entospletinib -0.025

MLST8 (UniProt Q9BVC4)
Chain of UniProt Q9BVC4 (Q9BVC4 whole entry, looked up): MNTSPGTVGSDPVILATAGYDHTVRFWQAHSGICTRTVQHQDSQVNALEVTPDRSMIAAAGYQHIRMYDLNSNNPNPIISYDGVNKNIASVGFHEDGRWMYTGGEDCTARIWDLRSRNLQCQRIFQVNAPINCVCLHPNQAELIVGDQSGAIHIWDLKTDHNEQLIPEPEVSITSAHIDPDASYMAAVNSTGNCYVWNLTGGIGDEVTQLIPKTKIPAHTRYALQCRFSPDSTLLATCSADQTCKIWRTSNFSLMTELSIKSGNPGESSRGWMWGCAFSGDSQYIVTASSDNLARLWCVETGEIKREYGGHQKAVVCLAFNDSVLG
active: vorinostat -0.357
inactive: nilotinib -0.011 | [1] -0.006 | dasatinib 0.046 | [2] 0.079 | [3] -0.041 | quisinostat -0.058 | tipifarnib 0.076 | [4] 0.043 | [5] -0.065 | [6] -0.067 | [7] 0.006 | silmitasertib 0.104 | [8] 0.046 | entospletinib 0.043

MPP1 (UniProt Q00013)
active: vorinostat -0.297
inactive: nilotinib -0.017 | [1] -0.014 | dasatinib -0.011 | [2] 0.011 | [3] 0.007 | quisinostat 0.017 | tipifarnib 0 | [4] 0.024 | [5] 0.017 | [6] 0 | [7] 0.012 | silmitasertib 0.02 | [8] 0.024 | entospletinib 0.007

KIF2A isoform 4 (UniProt O00139)
active: vorinostat -0.518
inactive: nilotinib 0.021 | [1] -0.015 | dasatinib -0.022 | [2] -0.02 | [3] 0.042 | quisinostat -0.005 | tipifarnib 0.015 | [4] 0.021 | [5] 0.017 | [6] 0.006 | [7] -0.018 | silmitasertib 0.044 | [8] -0.015 | entospletinib -0.006

KLC4 isoform 3 (UniProt Q9NSK0)
Chain of UniProt Q9NSK0 (Q9NSK0 whole entry, looked up): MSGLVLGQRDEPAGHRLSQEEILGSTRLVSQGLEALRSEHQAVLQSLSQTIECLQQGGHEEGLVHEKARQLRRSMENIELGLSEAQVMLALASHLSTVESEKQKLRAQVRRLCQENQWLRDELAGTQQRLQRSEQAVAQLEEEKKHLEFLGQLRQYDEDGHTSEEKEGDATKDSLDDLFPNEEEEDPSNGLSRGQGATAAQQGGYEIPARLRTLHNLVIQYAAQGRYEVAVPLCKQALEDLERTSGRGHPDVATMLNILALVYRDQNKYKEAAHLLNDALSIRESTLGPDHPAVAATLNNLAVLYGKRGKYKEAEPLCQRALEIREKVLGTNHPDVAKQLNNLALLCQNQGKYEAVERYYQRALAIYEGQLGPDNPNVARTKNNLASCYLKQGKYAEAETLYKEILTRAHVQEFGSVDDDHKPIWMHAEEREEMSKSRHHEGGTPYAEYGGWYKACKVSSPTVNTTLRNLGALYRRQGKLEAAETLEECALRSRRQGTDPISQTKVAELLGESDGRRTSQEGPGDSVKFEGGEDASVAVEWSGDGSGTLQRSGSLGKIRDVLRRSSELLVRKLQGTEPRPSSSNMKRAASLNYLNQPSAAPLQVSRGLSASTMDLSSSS
inactive: nilotinib -0.023 | [1] 0.047 | dasatinib -0.013 | [2] 0.089 | [3] 0.048 | quisinostat -0.018 | tipifarnib -0.015 | [4] 0.01 | [5] 0.021 | [6] -0.003 | [7] 0.01 | silmitasertib 0.009 | [8] -0.041 | entospletinib -0.006
active: vorinostat -0.557

MIF (UniProt P14174)
inactive: nilotinib 0.036 | [1] -0.042 | dasatinib 0.001 | [2] -0.007 | [3] -0.009 | quisinostat 0.058 | tipifarnib 0.061 | [4] 0.035 | [5] 0 | [6] 0.033 | [7] 0.048 | vorinostat -0.055 | silmitasertib 0.065 | [8] -0.009 | entospletinib 0.064

MARK3 (UniProt P27448)
Chain of UniProt P27448 (P27448 whole entry, looked up): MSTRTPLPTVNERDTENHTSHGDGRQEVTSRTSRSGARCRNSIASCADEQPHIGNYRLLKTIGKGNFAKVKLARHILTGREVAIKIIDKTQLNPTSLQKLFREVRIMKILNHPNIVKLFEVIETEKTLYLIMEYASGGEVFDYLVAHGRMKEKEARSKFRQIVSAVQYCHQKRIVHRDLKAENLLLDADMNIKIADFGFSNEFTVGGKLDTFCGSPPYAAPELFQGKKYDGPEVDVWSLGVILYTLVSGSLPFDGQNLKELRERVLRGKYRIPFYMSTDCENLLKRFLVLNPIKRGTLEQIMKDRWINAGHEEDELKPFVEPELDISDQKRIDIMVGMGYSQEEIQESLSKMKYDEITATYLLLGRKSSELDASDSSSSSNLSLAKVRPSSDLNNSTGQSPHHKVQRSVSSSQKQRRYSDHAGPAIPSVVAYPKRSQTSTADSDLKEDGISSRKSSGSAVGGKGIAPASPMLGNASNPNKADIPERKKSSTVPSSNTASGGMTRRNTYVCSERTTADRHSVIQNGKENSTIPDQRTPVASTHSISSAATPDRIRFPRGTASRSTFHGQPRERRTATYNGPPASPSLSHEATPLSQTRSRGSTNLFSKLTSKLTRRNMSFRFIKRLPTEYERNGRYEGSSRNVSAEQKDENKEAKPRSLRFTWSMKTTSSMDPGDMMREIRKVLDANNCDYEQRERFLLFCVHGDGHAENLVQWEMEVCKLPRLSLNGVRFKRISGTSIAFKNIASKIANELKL
inactive: nilotinib 0.013 | [1] -0.004 | dasatinib -0.186 | [2] -0.05 | [3] 0.014 | quisinostat 0.172 | tipifarnib -0.072 | [4] -0.08 | [5] -0.029 | [6] -0.06 | [7] -0.035 | vorinostat -0.069 | [8] 0.035 | entospletinib 0.036
active: silmitasertib 0.445

MAT2B (UniProt Q9NZL9)
inactive: nilotinib 0.002 | [1] -0.014 | dasatinib -0.023 | [2] -0.024 | [3] -0.007 | quisinostat 0.021 | tipifarnib 0.02 | [4] -0.005 | [5] 0.04 | [6] 0.009 | [7] 0.019 | vorinostat 0.103 | silmitasertib 0.005 | [8] 0.021 | entospletinib 0.024

MOCS1 isoform 8 (UniProt Q9NZB8)
Chain of UniProt Q9NZB8 (Q9NZB8 whole entry, looked up): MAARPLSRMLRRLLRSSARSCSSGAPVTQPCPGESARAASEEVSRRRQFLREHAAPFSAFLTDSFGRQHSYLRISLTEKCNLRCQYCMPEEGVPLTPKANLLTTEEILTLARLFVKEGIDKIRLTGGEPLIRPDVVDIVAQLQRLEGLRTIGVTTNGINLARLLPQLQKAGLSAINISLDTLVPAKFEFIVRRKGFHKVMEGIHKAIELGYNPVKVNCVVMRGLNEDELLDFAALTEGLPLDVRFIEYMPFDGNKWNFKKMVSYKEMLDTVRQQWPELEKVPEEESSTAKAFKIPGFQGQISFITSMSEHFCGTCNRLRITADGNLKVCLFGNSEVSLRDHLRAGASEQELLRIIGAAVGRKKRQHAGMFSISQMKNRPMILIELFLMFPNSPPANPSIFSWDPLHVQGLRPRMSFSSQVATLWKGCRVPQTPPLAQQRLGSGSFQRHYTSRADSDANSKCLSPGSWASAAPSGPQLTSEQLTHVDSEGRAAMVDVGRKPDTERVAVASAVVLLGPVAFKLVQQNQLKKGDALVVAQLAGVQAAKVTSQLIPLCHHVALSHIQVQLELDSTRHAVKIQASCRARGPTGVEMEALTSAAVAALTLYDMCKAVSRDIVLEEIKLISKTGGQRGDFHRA
inactive: nilotinib 0.188 | [1] -0.03 | dasatinib 0.074 | [2] 0.227 | [3] -0.013 | quisinostat -0.082 | tipifarnib -0.231 | [4] 0.093 | [5] 0.021 | [6] -0.033 | [7] -0.1 | vorinostat 0.06 | silmitasertib -0.018 | [8] -0.111 | entospletinib -0.051

MLXIP (UniProt Q9HAP2)
Chain of UniProt Q9HAP2 (Q9HAP2 whole entry, looked up): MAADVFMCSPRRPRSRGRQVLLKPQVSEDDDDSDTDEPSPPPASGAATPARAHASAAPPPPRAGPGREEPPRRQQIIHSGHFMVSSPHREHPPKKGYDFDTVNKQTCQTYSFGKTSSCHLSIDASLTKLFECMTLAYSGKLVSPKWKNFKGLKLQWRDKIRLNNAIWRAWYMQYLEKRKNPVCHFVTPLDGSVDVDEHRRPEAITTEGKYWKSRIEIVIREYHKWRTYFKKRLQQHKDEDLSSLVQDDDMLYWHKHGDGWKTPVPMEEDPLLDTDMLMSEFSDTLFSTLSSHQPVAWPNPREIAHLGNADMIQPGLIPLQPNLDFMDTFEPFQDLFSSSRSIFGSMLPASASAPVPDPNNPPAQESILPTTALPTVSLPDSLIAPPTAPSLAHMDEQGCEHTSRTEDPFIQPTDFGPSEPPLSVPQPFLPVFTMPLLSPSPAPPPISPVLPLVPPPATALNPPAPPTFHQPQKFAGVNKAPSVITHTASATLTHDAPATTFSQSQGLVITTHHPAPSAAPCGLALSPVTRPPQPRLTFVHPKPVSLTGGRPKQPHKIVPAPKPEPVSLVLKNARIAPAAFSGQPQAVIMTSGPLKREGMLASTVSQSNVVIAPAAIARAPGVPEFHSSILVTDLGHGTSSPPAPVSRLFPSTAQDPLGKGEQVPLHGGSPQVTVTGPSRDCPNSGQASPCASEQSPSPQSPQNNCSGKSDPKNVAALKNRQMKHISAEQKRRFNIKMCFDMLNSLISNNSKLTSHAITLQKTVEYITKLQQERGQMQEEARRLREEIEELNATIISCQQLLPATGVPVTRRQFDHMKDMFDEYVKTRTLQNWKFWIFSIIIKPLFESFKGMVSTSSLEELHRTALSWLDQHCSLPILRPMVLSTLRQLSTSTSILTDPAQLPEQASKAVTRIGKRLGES
active: vorinostat -0.314
inactive: nilotinib 0.09 | [1] 0.003 | dasatinib -0.068 | [2] 0.003 | [3] 0.02 | quisinostat -0.04 | tipifarnib 0 | [4] 0.082 | [5] -0.01 | [6] -0.028 | [7] 0.037 | silmitasertib 0.026 | [8] 0.079 | entospletinib 0.03

LZTS1 (UniProt Q9Y250)
inactive: nilotinib -0.13 | [1] 0.023 | dasatinib 0.056 | [2] 0.167 | [3] -0.266 | tipifarnib 0.087 | [4] 0.186 | [5] -0.02 | [6] -0.297 | [7] 0.04 | vorinostat 0.101 | silmitasertib -0.143 | [8] 0.121 | entospletinib 0.07
active: quisinostat -1.06

MON2 isoform 5 (UniProt Q7Z3U7)
inactive: nilotinib -0.006 | [1] -0.021 | dasatinib -0.072 | [2] 0.018 | [3] 0.039 | quisinostat -0.074 | tipifarnib -0.004 | [4] 0.021 | [5] 0.005 | [6] -0.003 | [7] 0.021 | silmitasertib 0.021 | [8] 0 | entospletinib 0.005
active: vorinostat -0.525

LARS (UniProt Q9P2J5)
inactive: nilotinib 0.012 | [1] 0.003 | dasatinib -0.065 | [2] -0.012 | [3] 0.038 | quisinostat -0.005 | tipifarnib -0.006 | [4] 0.034 | [5] 0 | [6] -0.024 | [7] -0.021 | silmitasertib 0.052 | [8] -0.003 | entospletinib 0.012
active: vorinostat -0.399

LRIF1 (UniProt Q5T3J3)
inactive: nilotinib -0.147 | [1] 0.086 | dasatinib 0.047 | [2] 0.022 | [3] -0.011 | quisinostat 0 | tipifarnib 0.057 | [4] -0.008 | [5] -0.163 | [6] -0.056 | [7] 0.079 | vorinostat 0.082 | silmitasertib -0.11 | [8] -0.024 | entospletinib 0.001

KIF3C (UniProt O14782)
active: [7] 1.17
inactive: nilotinib -0.038 | [1] -0.117 | dasatinib 0.026 | [2] 0.191 | [3] 0.062 | quisinostat -0.204 | tipifarnib -0.187 | [4] 0.043 | [5] -0.194 | [6] 0.145 | vorinostat -0.352 | silmitasertib 0.249 | [8] 0.074 | entospletinib 0.032

MGAT5 (UniProt Q09328)
Chain of UniProt Q09328 (Q09328 whole entry, looked up): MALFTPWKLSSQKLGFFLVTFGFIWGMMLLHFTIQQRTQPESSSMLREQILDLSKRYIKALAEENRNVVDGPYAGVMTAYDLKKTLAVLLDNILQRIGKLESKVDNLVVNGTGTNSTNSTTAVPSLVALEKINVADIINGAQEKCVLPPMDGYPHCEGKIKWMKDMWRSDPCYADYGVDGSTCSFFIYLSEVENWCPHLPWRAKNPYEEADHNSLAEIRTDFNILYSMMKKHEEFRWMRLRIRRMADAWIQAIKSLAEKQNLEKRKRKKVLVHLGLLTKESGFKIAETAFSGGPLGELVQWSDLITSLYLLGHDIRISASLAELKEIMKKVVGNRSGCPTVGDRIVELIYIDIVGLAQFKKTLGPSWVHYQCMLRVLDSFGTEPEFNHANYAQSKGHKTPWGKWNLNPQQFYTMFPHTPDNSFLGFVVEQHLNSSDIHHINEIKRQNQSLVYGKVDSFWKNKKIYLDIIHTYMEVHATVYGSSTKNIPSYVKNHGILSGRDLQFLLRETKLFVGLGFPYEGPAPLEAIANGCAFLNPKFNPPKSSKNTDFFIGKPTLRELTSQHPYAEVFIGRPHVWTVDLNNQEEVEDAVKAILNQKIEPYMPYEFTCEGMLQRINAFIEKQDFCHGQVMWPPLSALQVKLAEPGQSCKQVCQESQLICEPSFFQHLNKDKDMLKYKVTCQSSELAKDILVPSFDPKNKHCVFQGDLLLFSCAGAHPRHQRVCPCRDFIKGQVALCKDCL
inactive: nilotinib 0.035 | [1] 0.01 | dasatinib -0.005 | [2] 0.012 | [3] 0.002 | quisinostat 0.051 | tipifarnib -0.02 | [4] -0.019 | [5] 0.022 | [6] -0.003 | [7] 0.054 | vorinostat 0.139 | silmitasertib -0.014 | [8] 0.013 | entospletinib 0.063

MBOAT2 (UniProt Q6ZWT7)
inactive: nilotinib -0.006 | [1] -0.095 | dasatinib -0.178 | [2] 0.024 | [3] -0.027 | quisinostat -0.042 | tipifarnib 0.12 | [4] 0.011 | [5] 0.03 | [6] -0.012 | [7] -0.017 | vorinostat 0.13 | silmitasertib 0.024 | [8] 0.005 | entospletinib -0.092

MAP2K1 (UniProt Q02750)
Chain of UniProt Q02750 (Q02750 whole entry, looked up): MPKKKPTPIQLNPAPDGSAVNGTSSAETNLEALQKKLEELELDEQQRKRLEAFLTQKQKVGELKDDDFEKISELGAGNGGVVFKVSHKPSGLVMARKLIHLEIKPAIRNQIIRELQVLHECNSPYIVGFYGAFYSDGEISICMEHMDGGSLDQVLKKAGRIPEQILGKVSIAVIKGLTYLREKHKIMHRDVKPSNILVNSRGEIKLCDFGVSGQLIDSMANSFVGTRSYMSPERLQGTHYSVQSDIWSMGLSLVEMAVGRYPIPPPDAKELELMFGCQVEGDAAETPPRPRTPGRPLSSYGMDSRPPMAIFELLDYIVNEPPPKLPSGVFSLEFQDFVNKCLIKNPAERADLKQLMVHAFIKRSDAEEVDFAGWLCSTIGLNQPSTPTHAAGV
active: dasatinib 0.296 | [4] 0.4
inactive: nilotinib -0.02 | [1] 0.107 | [2] 0.057 | [3] -0.057 | quisinostat -0.064 | tipifarnib -0.037 | [5] 0.033 | [6] -0.02 | [7] -0.005 | vorinostat -0.116 | silmitasertib 0.108 | [8] 0.006 | entospletinib 0.03

MICB, A0A140T979
inactive: nilotinib -0.044 | [1] 0.042 | dasatinib 0.024 | [2] 0.033 | [3] -0.055 | quisinostat -0.06 | tipifarnib -0.025 | [4] -0.004 | [5] 0.491 | [6] 0.21 | [7] 0.068 | vorinostat 0.196 | silmitasertib -0.121 | [8] 0.021 | entospletinib 0.35

MAP3K4 (UniProt Q9Y6R4)
inactive: nilotinib 0.003 | [1] 0.206 | [2] 0.095 | [3] 0.132 | quisinostat -0.078 | tipifarnib -0.015 | [4] 0.203 | [5] 0.045 | [6] -0.021 | [7] -0.025 | silmitasertib 0.229 | [8] -0.025 | entospletinib -0.045
active: dasatinib 0.485 | vorinostat -0.524
